This is a sample that favours compounds with a hit; in the whole collection about 27% have one here.
CYP2C9 act: increases human cytochrome P450 2C9 activity | recombinant CYP2C9, luciferin-H conversion, luminescence; active compounds read high; factor 1 = untreated enzyme, 0 = blocked | activation factor at 5 µM | 1.4% of 96,000 active | AID 1024;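 active = activation factor of 2 or more for CYP2C9 at a 5 µM dose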;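 note: 0 = sulfaphenazole-blocked wells and 1 = vehicle-only wells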
Target sequence (P11712 whole entry, looked up): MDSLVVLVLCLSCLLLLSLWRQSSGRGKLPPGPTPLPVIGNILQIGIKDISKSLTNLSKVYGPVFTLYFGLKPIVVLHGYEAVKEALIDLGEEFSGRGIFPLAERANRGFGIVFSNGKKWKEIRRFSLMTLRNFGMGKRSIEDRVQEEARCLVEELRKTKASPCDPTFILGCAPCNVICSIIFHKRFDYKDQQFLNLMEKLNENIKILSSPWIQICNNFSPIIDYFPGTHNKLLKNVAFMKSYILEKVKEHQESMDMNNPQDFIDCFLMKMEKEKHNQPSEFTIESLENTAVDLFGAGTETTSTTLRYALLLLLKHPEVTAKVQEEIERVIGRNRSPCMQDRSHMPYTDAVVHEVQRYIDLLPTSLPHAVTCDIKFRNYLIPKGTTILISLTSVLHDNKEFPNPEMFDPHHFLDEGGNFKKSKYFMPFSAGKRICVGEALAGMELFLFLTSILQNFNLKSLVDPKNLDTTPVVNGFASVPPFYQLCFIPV
sEH inh: inhibitors of human soluble epoxide hydrolase. recombinant human sEH enzymatic activity assay. 0.34% of 91,000 active. P34913. inhibition, % at 2 µM; in the data active = inhibition above about 80%
sEH act: soluble epoxide hydrolase (human) activation. purified human sEH enzymatic activity, activator screen. P34913. activation, % at 2 µM. 0.04% of 91,000 active; in the data active = activation above about 37%
CYP2C19 inh: blocks human cytochrome P450 2C19. P33261. CYP2C19 Supersomes, luciferin-H EGE luminescence, 30 min. inhibition, % at 5 µM. 21% of 96,000 active;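 active = CYP2C19 inhibition above a set limit at 5 µM in the primary screen, cut at about 50% in these data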;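 note: plate controls were negative control wells for no effect and 2.5 mM tranylcypromine positive control for full effect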
CYP2C9 inh: inhibitors of human CYP2C9; P11712; CYP2C9 Supersomes, luciferin-H conversion, luminescence; inhibition, % at 5 µM; 20% of 96,000 active;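 active = blocking of liver enzyme CYP2C9 beyond about 50% at 5 µM, limit read from the data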
CYP2C19 activ: activators of human cytochrome P450 2C19. activation factor at 5 µM. recombinant CYP2C19, luciferin-H EGE luminescence; active compounds read high; 0 = fully inhibited enzyme, 1 = untreated enzyme. 96,000 tested, under 10 active. P33261. AID 1025;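 active = activation factor of at least 2 at 5 µM in the primary screen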;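 note: 0 = wells with 2.5 mM tranylcypromine and 1 = vehicle-only wells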
The depositor's hits bear a star.

COC(=O)c1c(NC(=O)CN2CCC(C)CC2)c2c(C)cccc2n1C was read as CYP2C9 act 0.9, sEH inh -4, sEH act 5, CYP2C19 inh 20, CYP2C9 inh 6 and CYP2C19 activ 0.8.
CCOC(=O)N1CCN(S(=O)(=O)c2ccc(C(=O)Nc3nc4ccc(F)cc4s3)cc2)CC1 was read as CYP2C9 act 0.4, sEH inh 3, sEH act -4, CYP2C19 inh 22, CYP2C9 inh 64* and CYP2C19 activ 0.8.
`CCCn1c(NCc2cccc(OC)c2OC)nc2ccccc21` gave CYP2C9 act 1, sEH inh -2, sEH act 1, CYP2C19 inh 23, CYP2C9 inh -1 and CYP2C19 activ 0.8.
For O=S(=O)(/C=C/c1ccccc1)c1ccccc1 the results were CYP2C9 act 4.1*, sEH inh -18, sEH act 20, CYP2C19 inh 91*, CYP2C9 inh -306 and CYP2C19 activ 0.1.
For N/C(COc1ccccc1)=N\NS(=O)(=O)c1ccccc1 the results were CYP2C9 act 1.2, sEH inh 2, sEH act 1, CYP2C19 inh 21, CYP2C9 inh -19 and CYP2C19 activ 0.8.
For COc1ccc(Sc2ccccc2CN(C)C)cc1OC the results were CYP2C9 act 0.7, sEH inh 4, sEH act -4, CYP2C19 inh 57*, CYP2C9 inh 26 and CYP2C19 activ 0.4.
For CCCc1oc(C(=O)O)cc1CN1CCOCC1 the results were CYP2C9 act 1.7, sEH inh 8, sEH act -10, CYP2C19 inh 28, CYP2C9 inh -69 and CYP2C19 activ 0.7.
COC(=O)c1cc2ccsc2n1CC(=O)Nc1cc(Cl)ccc1OC was read as CYP2C9 act 0.6, sEH inh 10, sEH act -8, CYP2C19 inh 51*, CYP2C9 inh 36 and CYP2C19 activ 0.5.
`N#C/C(=C\c1cccc2ccccc12)c1nn(-c2ccccc2)c(N)c1C#N` gave sEH inh -9 and sEH act 12.
`O=C(Cc1ccc(Br)cc1)N1CCN(c2ccccc2)CC1` gave CYP2C9 act 0.1, sEH inh 2, sEH act -1, CYP2C19 inh 99*, CYP2C9 inh 88* and CYP2C19 activ 0.
`CC1Oc2ccccc2N(CC(=O)N(Cc2ccccc2)Cc2ccccn2)C1=O` (stereo unspecified) gave CYP2C9 act 0.3, sEH inh 6, sEH act -4, CYP2C19 inh 61*, CYP2C9 inh 65* and CYP2C19 activ 0.4.
For COc1ccc(C(c2nnnn2Cc2cccs2)N2CCN(c3ccccc3F)CC2)cc1 (stereo unspecified) the results were CYP2C9 act 0.1, sEH inh 12, sEH act -12, CYP2C19 inh 92*, CYP2C9 inh 90* and CYP2C19 activ 0.1.
COC(=O)c1sc(NC(=O)CSc2nncs2)c(C(=O)OC)c1C was read as CYP2C9 act 0.3, sEH inh -10, sEH act 8, CYP2C19 inh 28, CYP2C9 inh 66* and CYP2C19 activ 0.7.
`O=S(=O)(NCC(c1ccccc1)N1CCNCC1)c1ccc(Cl)cc1` (stereo unspecified) gave CYP2C9 act 0.9, sEH inh 7, sEH act -8, CYP2C19 inh 60*, CYP2C9 inh 5 and CYP2C19 activ 0.4.
`O=c1c2ccccc2nc(-c2ccccc2)n1CCN1CCOCC1` gave CYP2C9 act 0.9, CYP2C19 inh 26, CYP2C9 inh 12 and CYP2C19 activ 0.7.
Screening CCCn1nc2cc(C(=O)NCc3ccc4c(c3)OCO4)ccc2c1OCC returned CYP2C9 act 0.6, sEH inh 14, sEH act -13, CYP2C19 inh 32, CYP2C9 inh 40 and CYP2C19 activ 0.7.
For Cc1c(O)ccc(C(=O)COc2ccccc2F)c1O the results were CYP2C9 act 1, sEH inh 1, sEH act -1, CYP2C19 inh 69*, CYP2C9 inh -2 and CYP2C19 activ 0.3.

Source: PubChem BioAssay (several laboratories)
